Shown is part of a subset that was picked to be rich in the strongest signals.
What was measured:
Test in all cases: glycan array binding signal (z-score within array); higher = stronger binding
Conditions in all cases: glycan notation: IUPAC condensed, linker removed
Man(a1-3)[Man(a1-6)]Man = target: Man(a1-3)[Man(a1-6)]Man
Outline: (§1)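 Glycan array data were curated from 3228 arrays in the Consortium for Functional Glycomics database and kept only where the protein sequence was available. Glycan names were converted to IUPAC-condensed notation, and columns mapping to the same glycan were averaged. The binding signal is a within-array Z-score, averaged across arrays of the same protein sequence at different concentrations or buffers and across linkers. Negative Z-scores can be read as non-binding.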

[1] = target: Man(a1-3)[Man(a1-6)]Man(a1-6)[Man(a1-2)Man(a1-3)]Man(b1-4)GlcNAc(b1-4)GlcNAc
Outline: as §1

[2] = target: Man(a1-3)[Man(a1-6)]Man(a1-6)[Man(a1-3)]Man
Outline: as §1

Neu5Ac(a2-3)Gal = target: Neu5Ac(a2-3)Gal
Outline: as §1

[3] = target: Neu5Ac(a2-3)Gal(b1-3)GalNAc(b1-4)[Neu5Ac(a2-8)Neu5Ac(a2-3)]Gal(b1-4)Glc
Outline: as §1

[4] = target: Neu5Ac(a2-3)Gal(b1-4)GlcNAc
Outline: as §1

[5] = target: Neu5Ac(a2-3)Gal(b1-4)GlcNAc(b1-2)Man(a1-3)[GlcNAc(b1-2)Man(b1-4)GlcNAc(b1-2)Man(a1-6)]Man(b1-4)GlcNAc(b1-4)GlcNAc
Outline: as §1

[6] = target: Neu5Ac(a2-3)Gal(b1-4)GlcNAc(b1-3)Gal(b1-4)GlcNAc(b1-3)Gal(b1-4)GlcNAc
Outline: as §1

[7] = target: Neu5Ac(a2-6)GlcNAc(b1-4)GlcNAc(b1-4)GlcNAc
Outline: as §1

[8] = target: Neu5Ac9Ac(a2-3)Gal(b1-4)GlcNAc
Outline: as §1

[9] = target: Neu5Ac9Ac(a2-6)Gal(b1-4)GlcNAc
Outline: as §1

[10] = target: Fuc(a1-2)Gal(b1-3)GalNAc(b1-3)Gal(a1-4)Gal(b1-4)Glc
Outline: as §1

[11] = target: Fuc(a1-2)[GalNAc(a1-4)]Gal(b1-4)GlcNAc
Outline: as §1

[12] = target: Fuc(a1-3)[Gal(b1-4)]GlcNAc(b1-4)Gal(b1-4)[Fuc(a1-3)]GlcNAc
Outline: as §1

[13] = target: Fuc(a1-3)[Gal3S(b1-4)]GlcNAc
Outline: as §1

Gal(b1-3)GlcNAc = target: Gal(b1-3)GlcNAc
Outline: as §1

[14] = target: Gal(b1-4)GlcNAc(b1-3)Gal(b1-4)GlcNAc(b1-3)Gal(b1-4)GlcNAc
Outline: as §1

Gal3S(b1-4)Glc6S = target: Gal3S(b1-4)Glc6S
Outline: as §1

Gal3S6S(b1-4)GlcNAc6S = target: Gal3S6S(b1-4)GlcNAc6S
Outline: as §1

Gal6S(b1-4)Glc = target: Gal6S(b1-4)Glc
Outline: as §1

Gal6S(b1-4)Glc6S = target: Gal6S(b1-4)Glc6S
Outline: as §1

GalNAc(a1-3)GalNAc = target: GalNAc(a1-3)GalNAc
Outline: as §1

Glc(a1-6)Glc(a1-6)Glc = target: Glc(a1-6)Glc(a1-6)Glc
Outline: as §1

[15] = target: GlcNAc(b1-4)GlcNAc(b1-4)GlcNAc(b1-4)GlcNAc(b1-4)GlcNAc
Outline: as §1

Kdn(a2-3)Gal(b1-4)GlcNAc = target: Kdn(a2-3)Gal(b1-4)GlcNAc
Outline: as §1

[16] = target: Neu5Ac(a2-6)Gal(b1-4)GlcNAc(b1-3)Gal(b1-4)[Fuc(a1-3)]GlcNAc(b1-3)Gal(b1-4)[Fuc(a1-3)]GlcNAc
Outline: as §1

[17] = target: Neu5Ac(a2-8)Neu5Ac(a2-3)[GalNAc(b1-4)]Gal(b1-4)Glc
Outline: as §1

B1: ConA (Canavalia ensiformis), P02866 (protein)
chain: MAISKKSSLFLPIFTFITMFLMVVNKVSSSTHETNALHFMFNQFSKDQKDLILQGDATTGTDGNLELTRVSSNGSPQGSSVGRALFYAPVHIWESSAVVASFEATFTFLIKSPDSHPADGIAFFISNIDSSIPSGSTGRLLGLFPDANVIRNSTTIDFNAAYNADTIVAVELDTYPNTDIGDPSYPHIGIDIKSVRSKKTAKWNMQNGKVGTAHIIYNSVDKRLSAVVSYPNADSATVSYDVDLDNVLPEWVRVGLSASTGLYKETNTILSWSFTSKLKSNEIPDIATVV
glycan array binding signal (z-score) (Man(a1-3)[Man(a1-6)]Man): 5.51 | glycan array binding signal (z-score) [1]: 4.75 | glycan array binding signal (z-score) [2]: 4.27 | glycan array binding signal (z-score) (Neu5Ac(a2-3)Gal): -0.283 | glycan array binding signal (z-score) [3]: -0.248 | glycan array binding signal (z-score) [4]: -0.29 | glycan array binding signal (z-score) [5]: -0.041 | glycan array binding signal (z-score) [6]: -0.269 | glycan array binding signal (z-score) [7]: -0.184 | glycan array binding signal (z-score) [8]: -0.009 | glycan array binding signal (z-score) [9]: -0.243

B2: CBM32-1 (Clostridium perfringens) (protein)
chain: MGSSHHHHHHSSGLVPRGSHMASGVEITEGVTVTAKGNTEGNTADLAIDGDLSTYWESSNDYKWIEVDLGGIYELSKIEIFNKDEAVYKYNIYASEDGENFNKIAYKNNDNVSDSNGNVHTIDNVRAGKIRIDVVQNSNSDRVNIAEINVFG
glycan array binding signal (z-score) [10]: -0.205 | glycan array binding signal (z-score) [11]: 0.059 | glycan array binding signal (z-score) [12]: 0.331 | glycan array binding signal (z-score) [13]: -0.283 | glycan array binding signal (z-score) (Gal(b1-3)GlcNAc): -0.333 | glycan array binding signal (z-score) [14]: 0.889 | glycan array binding signal (z-score) (Gal3S(b1-4)Glc6S): 3.21 | glycan array binding signal (z-score) (Gal3S6S(b1-4)GlcNAc6S): 5.08 | glycan array binding signal (z-score) (Gal6S(b1-4)Glc): 0.513 | glycan array binding signal (z-score) (Gal6S(b1-4)Glc6S): 4.39 | glycan array binding signal (z-score) (GalNAc(a1-3)GalNAc): -0.173 | glycan array binding signal (z-score) (Glc(a1-6)Glc(a1-6)Glc): -0.279 | glycan array binding signal (z-score) [15]: 5.14 | glycan array binding signal (z-score) (Kdn(a2-3)Gal(b1-4)GlcNAc): -0.439 | glycan array binding signal (z-score) [5]: 3.77 | glycan array binding signal (z-score) [16]: 0.193 | glycan array binding signal (z-score) [17]: -0.358
